Targets with a hit are over-represented here; the source holds about 7,900 in all. About 0.6% of all pairs of compound and target were hits. A number with no mark means an inactive call.
Tests used:
Assay in all cases: log2 fold change, soluble protein after heating vs DMSO (PISA); higher = thermal stabilisation; K562 cells, 10 uM, 30 min; active = over 0.2 and 3.5 SD of the protein, either way, in both replicates (recomputed)
[1] = target: ZNF217 (UniProt O75362)
Outline: (§1)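 Soluble protein was quantified by TMTpro 16plex LC-MS/MS after channel sums were equalised. It was obtained as the supernatant after 21,000xg for 90 min from pooled aliquots of K562 cells (2×10^6 cells/mL, 10 μM compound, 30 min) heated for 3 min across 48°C-58°C and extracted in PBS with 0.5% NP-40 at 4°C. Thermal stability values are relative to control samples and come from duplicates. They are given as log2 fold changes.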

[2] = target: ZNF239 (UniProt Q16600)
Chain of ZNF239 (Q16600 whole entry, looked up): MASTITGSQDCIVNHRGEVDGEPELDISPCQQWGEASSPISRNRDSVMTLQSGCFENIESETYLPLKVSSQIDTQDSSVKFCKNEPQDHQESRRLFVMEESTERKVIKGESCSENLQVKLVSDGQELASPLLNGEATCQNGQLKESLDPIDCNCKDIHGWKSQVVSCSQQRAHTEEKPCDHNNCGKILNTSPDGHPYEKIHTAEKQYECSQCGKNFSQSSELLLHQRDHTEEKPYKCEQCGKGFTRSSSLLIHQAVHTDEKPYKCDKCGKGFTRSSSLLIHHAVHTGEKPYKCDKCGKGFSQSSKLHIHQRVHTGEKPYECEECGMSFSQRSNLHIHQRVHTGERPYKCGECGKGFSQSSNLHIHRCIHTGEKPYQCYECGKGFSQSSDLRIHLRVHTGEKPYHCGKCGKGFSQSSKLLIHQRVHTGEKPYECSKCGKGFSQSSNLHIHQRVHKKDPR
Outline: as §1

[3] = target: ZNF277 (UniProt Q9NRM2)
Chain of ZNF277 (Q9NRM2 whole entry, looked up): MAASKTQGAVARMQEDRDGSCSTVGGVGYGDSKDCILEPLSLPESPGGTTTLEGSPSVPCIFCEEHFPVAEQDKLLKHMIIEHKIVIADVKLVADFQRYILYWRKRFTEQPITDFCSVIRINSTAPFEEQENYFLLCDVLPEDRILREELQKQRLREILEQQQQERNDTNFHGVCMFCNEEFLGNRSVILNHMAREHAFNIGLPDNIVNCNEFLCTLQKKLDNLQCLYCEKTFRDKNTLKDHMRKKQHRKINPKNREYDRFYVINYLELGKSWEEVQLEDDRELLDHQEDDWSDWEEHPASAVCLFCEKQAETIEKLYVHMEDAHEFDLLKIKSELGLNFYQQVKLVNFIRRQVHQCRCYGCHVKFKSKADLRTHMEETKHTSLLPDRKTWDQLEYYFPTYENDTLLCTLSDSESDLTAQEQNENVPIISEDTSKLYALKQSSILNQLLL
Outline: as §1

[4] = target: ZNF511 isoform 1 (UniProt Q8NB15)
Chain of ZNF511 isoform 1 (Q8NB15 whole entry, looked up, canonical isoform): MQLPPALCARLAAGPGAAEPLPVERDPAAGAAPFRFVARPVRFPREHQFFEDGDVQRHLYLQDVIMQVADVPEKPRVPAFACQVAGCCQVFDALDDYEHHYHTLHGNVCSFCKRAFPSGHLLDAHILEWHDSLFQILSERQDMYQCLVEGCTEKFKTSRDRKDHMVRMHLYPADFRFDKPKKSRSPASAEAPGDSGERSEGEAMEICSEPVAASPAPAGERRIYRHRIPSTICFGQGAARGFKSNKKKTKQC
Outline: as §1

[5] = target: ZNF512 (UniProt Q96ME7)
Chain of ZNF512 (Q96ME7 whole entry, looked up): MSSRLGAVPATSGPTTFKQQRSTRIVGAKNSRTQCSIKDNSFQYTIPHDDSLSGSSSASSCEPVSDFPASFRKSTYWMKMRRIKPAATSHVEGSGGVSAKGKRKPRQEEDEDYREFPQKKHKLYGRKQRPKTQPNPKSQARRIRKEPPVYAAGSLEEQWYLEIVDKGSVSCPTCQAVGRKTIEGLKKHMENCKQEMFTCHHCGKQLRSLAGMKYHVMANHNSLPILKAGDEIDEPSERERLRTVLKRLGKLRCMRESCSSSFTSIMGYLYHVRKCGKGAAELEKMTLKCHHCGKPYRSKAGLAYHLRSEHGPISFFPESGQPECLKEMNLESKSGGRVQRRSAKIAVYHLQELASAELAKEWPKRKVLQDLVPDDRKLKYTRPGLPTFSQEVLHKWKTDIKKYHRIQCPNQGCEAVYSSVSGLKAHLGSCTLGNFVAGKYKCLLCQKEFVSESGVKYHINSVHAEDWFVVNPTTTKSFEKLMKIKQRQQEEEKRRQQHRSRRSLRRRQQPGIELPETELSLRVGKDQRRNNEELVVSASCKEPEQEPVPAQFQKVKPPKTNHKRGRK
Outline: as §1

[6] = target: ZNF579 (UniProt Q8NAF0)
Chain of ZNF579 (Q8NAF0 whole entry, looked up): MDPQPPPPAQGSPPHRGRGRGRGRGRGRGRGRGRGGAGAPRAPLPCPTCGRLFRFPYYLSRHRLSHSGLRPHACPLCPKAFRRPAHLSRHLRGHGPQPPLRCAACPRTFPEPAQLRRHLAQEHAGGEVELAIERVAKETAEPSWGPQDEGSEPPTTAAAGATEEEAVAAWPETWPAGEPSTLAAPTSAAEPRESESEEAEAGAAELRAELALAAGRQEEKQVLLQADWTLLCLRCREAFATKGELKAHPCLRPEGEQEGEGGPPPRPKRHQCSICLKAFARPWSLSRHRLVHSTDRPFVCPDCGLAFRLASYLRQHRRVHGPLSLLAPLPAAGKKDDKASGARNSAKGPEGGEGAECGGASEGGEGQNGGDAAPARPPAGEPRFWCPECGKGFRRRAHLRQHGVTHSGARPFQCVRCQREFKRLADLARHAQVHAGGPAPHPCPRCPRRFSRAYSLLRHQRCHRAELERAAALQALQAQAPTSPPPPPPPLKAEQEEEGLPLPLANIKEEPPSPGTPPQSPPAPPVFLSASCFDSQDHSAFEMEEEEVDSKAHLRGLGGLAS
Outline: as §1

[7] = target: ZNF609 (UniProt O15014)
Outline: as §1

[8] = target: ZNF622 (UniProt Q969S3)
Chain of ZNF622 (Q969S3 whole entry, looked up): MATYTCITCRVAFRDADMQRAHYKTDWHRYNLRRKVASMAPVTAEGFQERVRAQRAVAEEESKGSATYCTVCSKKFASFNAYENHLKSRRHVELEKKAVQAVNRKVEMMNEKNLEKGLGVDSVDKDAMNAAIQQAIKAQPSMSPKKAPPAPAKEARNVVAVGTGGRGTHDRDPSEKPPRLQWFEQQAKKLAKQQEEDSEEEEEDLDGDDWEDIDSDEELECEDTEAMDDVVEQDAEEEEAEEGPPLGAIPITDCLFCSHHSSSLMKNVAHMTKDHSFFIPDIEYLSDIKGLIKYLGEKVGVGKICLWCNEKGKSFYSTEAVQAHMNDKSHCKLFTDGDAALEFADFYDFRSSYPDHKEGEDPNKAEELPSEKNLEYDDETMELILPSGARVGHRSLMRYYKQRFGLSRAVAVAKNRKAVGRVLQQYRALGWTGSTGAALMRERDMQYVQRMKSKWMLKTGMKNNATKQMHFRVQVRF
Outline: as §1

[9] = target: ZRANB2 (UniProt O95218)
Chain of ZRANB2 (O95218 whole entry, looked up): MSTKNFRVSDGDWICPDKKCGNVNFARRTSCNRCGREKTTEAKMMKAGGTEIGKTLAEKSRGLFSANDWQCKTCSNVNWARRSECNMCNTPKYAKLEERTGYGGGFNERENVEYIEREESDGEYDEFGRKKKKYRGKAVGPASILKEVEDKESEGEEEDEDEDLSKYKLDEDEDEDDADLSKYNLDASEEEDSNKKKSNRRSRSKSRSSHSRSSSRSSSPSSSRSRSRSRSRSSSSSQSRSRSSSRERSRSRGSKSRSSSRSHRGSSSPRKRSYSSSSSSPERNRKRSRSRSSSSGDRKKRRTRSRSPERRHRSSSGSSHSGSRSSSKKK
Outline: as §1

[10] = target: ZNF580 (UniProt Q9UK33)
Chain of ZNF580 (Q9UK33 whole entry, looked up): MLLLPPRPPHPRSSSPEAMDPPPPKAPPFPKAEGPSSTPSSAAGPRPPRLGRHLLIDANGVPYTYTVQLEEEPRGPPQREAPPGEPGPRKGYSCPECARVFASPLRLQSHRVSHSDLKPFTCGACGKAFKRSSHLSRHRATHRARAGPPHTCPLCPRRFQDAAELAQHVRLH
Outline: as §1

Chain of ZNF217 (O75362 whole entry, looked up): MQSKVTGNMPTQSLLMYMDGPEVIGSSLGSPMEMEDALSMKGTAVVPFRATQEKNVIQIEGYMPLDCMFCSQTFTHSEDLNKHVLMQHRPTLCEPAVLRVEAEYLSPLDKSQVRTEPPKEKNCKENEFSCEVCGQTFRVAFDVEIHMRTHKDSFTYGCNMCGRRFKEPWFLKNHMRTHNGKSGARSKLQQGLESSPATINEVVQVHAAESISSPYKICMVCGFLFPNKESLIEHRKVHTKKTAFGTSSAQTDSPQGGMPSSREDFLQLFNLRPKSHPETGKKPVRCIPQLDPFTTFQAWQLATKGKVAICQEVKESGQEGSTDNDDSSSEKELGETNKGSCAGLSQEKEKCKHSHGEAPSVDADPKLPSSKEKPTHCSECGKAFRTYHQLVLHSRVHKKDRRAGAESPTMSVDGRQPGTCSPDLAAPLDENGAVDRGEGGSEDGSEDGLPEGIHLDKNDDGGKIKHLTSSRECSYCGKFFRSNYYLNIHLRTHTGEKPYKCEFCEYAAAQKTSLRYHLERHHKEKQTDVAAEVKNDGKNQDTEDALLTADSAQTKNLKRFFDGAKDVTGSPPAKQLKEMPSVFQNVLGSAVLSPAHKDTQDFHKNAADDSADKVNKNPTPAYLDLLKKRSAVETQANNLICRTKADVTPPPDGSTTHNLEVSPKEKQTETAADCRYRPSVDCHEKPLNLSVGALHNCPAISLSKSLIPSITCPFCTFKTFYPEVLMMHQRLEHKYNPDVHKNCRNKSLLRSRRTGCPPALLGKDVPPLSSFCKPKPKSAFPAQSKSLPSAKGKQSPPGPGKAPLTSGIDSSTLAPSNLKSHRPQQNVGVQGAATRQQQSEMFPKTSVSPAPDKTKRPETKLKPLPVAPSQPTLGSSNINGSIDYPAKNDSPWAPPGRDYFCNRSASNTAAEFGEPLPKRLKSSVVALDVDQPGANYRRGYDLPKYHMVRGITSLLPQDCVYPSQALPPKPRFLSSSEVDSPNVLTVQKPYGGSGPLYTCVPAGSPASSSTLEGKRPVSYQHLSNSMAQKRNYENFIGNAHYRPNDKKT

SMILES	log2 fold change [1]	log2 fold change [2]	log2 fold change [3]	log2 fold change [4]	log2 fold change [5]	log2 fold change [6]	log2 fold change [7]	log2 fold change [8]	log2 fold change [9]	log2 fold change [10]
CC[C@H](C)[C@H](NC(=O)[C@H]([C@@H](C)CC)N(C)C(C)=O)C(=O)N[C@H](C(=O)N[C@@H](CC(C)C)C(=O)[C@@]1(C)CO1)[C@@H](C)O [epoxomicin]	0.075	-0.051	-0.06	-0.045	0.085	-0.024	-0.271	0.056	-0.016	
Cc1cn(-c2cc(NC(=O)c3ccc(C)c(Nc4nccc(-c5cccnc5)n4)c3)cc(C(F)(F)F)c2)cn1 [nilotinib]	-0.082	-0.022	-0.207	-0.17	-0.031	0.105	0.03	0.046	0.052	
O=C1NC(=NCc2cccs2)S/C1=C\c1ccc2ncccc2c1	0.007	0.117	0.019	0.087	0.102	-0.051	-0.025	0.07	-0.059	
CO[C@H]1C[C@@H]2CC[C@@H](C)[C@@](O)(O2)C(=O)C(=O)N2CCCC[C@H]2C(=O)O[C@H]([C@H](C)C[C@@H]2CC[C@H](n3cnnn3)[C@H](OC)C2)CC(=O)[C@H](C)/C=C(\C)[C@@H](O)[C@@H](OC)C(=O)[C@H](C)C[C@H](C)/C=C/C=C/C=C/1C [zotarolimus]	-0.007	-0.483	-0.084	0.066	-0.024	0.099	-0.008	-0.017	-0.011	
O=C1c2ccccc2-c2n[nH]c3cccc1c23	0.03	0.004	0.065	0.041	0.161	0.279	0.002	0.042	-0.059	
Cc1nc(Nc2n[nH]c3c2CN(C(=O)N[C@H](CN(C)C)c2ccccc2)C3(C)C)c2sccc2n1	-0.055	-0.012	0.231	0.005	0.187	-0.115	-0.018	0.091	-0.032	
COc1cc(C(=O)O)ccc1NC(=O)[C@@H]1N[C@@H](CC(C)(C)C)[C@](C#N)(c2ccc(Cl)cc2F)[C@H]1c1cccc(Cl)c1F [idasanutlin]	-0.027	-0.031	-0.003	0.128	0.3	-0.116	0.021	-0.031	0.024	
CC(=O)c1cnc2ccc(-c3cc(Cl)c(O)c(Cl)c3)nc2c1N[C@H]1CC[C@H](CN(C)C)CC1	-0.125	-0.439	-0.017	-0.005	-0.15	-0.187	-0.071	0.096	0.017	
COc1cc2ncnc(Nc3ccc(F)c(Cl)c3)c2cc1OCCCN1CCOCC1 [gefitinib]	0.001	-0.267	-0.053	-0.192	-0.02	0.111	-0.069	0	0.034	
Fc1ccc(Cl)cc1-c1nc(Nc2ccncc2)c2nccnc2n1	0.168	-0.333	-0.765 (active)	-0.03	0.086	-0.002	-0.302	0.038	0.041	
CC(C)(O)CC(=O)NCCn1ccc2ncnc(Nc3ccc(Oc4cccc(C(F)(F)F)c4)c(Cl)c3)c21	-0.122	0.086	-0.002	0.1	-0.018	-0.018	0.101	-0.078	-0.012	
CC1=C(C(=O)Nc2cc3cn[nH]c3cc2F)C(c2ccc(C(F)(F)F)cc2)CC(=O)N1 (stereo not given)	-0.033	0.283	-0.009	-0.006	-0.261	-0.003	-0.117	-0.083	0.025	
COc1cc(Nc2ncc3c(n2)-c2ccc(Cl)cc2C(c2c(F)cccc2OC)=NC3)ccc1C(=O)O [alisertib]	-0.092	-0.004	0.028	1.14	-0.286	-0.082	-0.021	-0.028	-0.058	
O=C(Nc1cccc(Nc2ncc(Br)c(NCCc3cnc[nH]3)n2)c1)N1CCCC1	0.01	0.001	0.034	0.072		-0.377 (active)	-0.035	0.022	-0.007	0.062
CN1CC[C@H](c2c(O)cc(O)c3c(=O)cc(-c4ccccc4Cl)oc23)[C@H](O)C1 [alvocidib]	-0.164	0.226	0.169	-0.143	-0.002	-0.034	0.077	0.085	0.068	
CCCCN(Cc1ccc(C(=O)NO)cc1)C(=O)Nc1ccccc1 [Nexturastat A]	0.006	0.441	0.276	-0.074	-0.038	0.004	0.475 (active)	-0.086	-0.057	
O=C1NC(=O)C(c2cnc3ccccn23)=C1c1cn2c3c(cc(F)cc13)CN(C(=O)N1CCCCC1)CC2	-0.102	0.082	0.124	-0.095	-0.023	0.038	-0.571 (active)	0.043	0.12	
NC1(c2ccc(-c3nc4ccn5c(=O)[nH]nc5c4cc3-c3ccccc3)cc2)CCC1	-0.045	-0.253	0.107	-0.039	0.151	-0.061	0.018	-0.019	0.046	
O=C(O)c1ccc2c(c1)nc(Nc1cccc(Cl)c1)c1ccncc12 [silmitasertib]	-0.073	0.29	0.105	0.076	0.234	-0.016	0.02	-0.058	0.018	
COc1cccc2cc(-c3nc([C@H]4CC[C@H](C(=O)O)CC4)n4ncnc(N)c34)[nH]c12	0.043	0.548	-0.24	0.099	-0.041	-0.078	-0.028	0.01	-0.01	
CCCc1cc(C)[nH]c(=O)c1CNC(=O)c1cc(-c2ccnc(N3CCN(C)CC3)c2)cc2c1cnn2C(C)C	0.003	-0.662 (active)	0.154	0.08	0.363	0.058	-0.003	-0.01	0.028	
C/C(=N\NC(=O)c1cccc(S(=O)(=O)N2CCOCC2)c1)c1cc(Cl)ccc1O	0.074	0.019	-0.031	-0.402 (active)	-0.085	0.147	-0.048	0.015	-0.067	
C[C@@H]1COCCN1c1cc(C2(S(C)(=O)=O)CC2)nc(-c2cccc3[nH]ccc23)n1	-0.099	-0.065	-0.566	0.105	0.007	-0.114	-0.064	0.067	0.001	
CC[C@H](C)n1cc(C)c2c(C(=O)NCc3c(C)cc(C)[nH]c3=O)cc(-c3ccc(N4CCNCC4)nc3)cc21	0.045	-0.096	0.02	-0.058	-0.002	0.167	0.076	-0.012	0	
NCC(=O)Nc1ccc(-n2nc(C(F)(F)F)cc2-c2ccc3c(ccc4ccccc43)c2)cc1	-0.081	-0.027	-0.148	-0.005		0.085	-0.076	-0.016	0.067	-0.038
